Among the test systems are HCT-15 colon; HT29 colon; SNB-75 CNS; SNB-19 CNS; U251 CNS; PC-3 prostate; SK-MEL-5 melanoma; UACC-62 melanoma; LOX IMVI melanoma; SK-MEL-28 melanoma; EKVX NSCLC; SN12C renal; UO-31 renal; TK-10 renal; ACHN renal; CAKI-1 renal; A498 renal; CCRF-CEM leukemia; MOLT-4 leukemia.
Common to all, as to assay: NCI-60 one-dose screen, 48 h (100 = growth as untreated, 0 = no growth, -100 = all killed)
Holding throughout (conditions): 10 µM unless noted

Data on eight molecules can be found in PubChem BioAssay (NCI).

About 83,000 compounds went through this panel and 20% of them were active in at least one assay; those are over-represented in the sample as a whole.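 96-well plates, one dose, 48 hours. Percent growth reported; active if below 10.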 Values without a mark were called inactive. Active and inactive are the calls of the source.

With `CCNCCNc1cc(-c2ccc(C#N)cc2)c(C#N)c2nc3ccccc3n12`, the growth is 33.6% in the assay with HCT-15 colon; 4.72% (active) in the assay with HT29 colon; -20.4% (active) with SNB-75 CNS; 51% with SNB-19 CNS; -23.4% (active) in the assay with U251 CNS; 44.7% with PC-3 prostate. Further, the growth in the assay on SK-MEL-5 melanoma was 65.7%; in the assay on UACC-62 melanoma, -34.8% (active); in the assay with LOX IMVI melanoma it was -53.9% (active); in the assay with SK-MEL-28 melanoma, -47.7% (active); in the assay on EKVX NSCLC, 76%; in the assay with SN12C renal it was 59.3%. In addition, the growth in the assay on UO-31 renal is -21.3% (active); in the assay on TK-10 renal it was 82.3%; in the assay on ACHN renal it was 3.09% (active); in the assay with CAKI-1 renal it was 57.4%; with A498 renal, 60.7%; with CCRF-CEM leukemia it was 27.5%. The growth in the assay on MOLT-4 leukemia was 51.2%.
`O=C(Nc1ccccn1)[C@H](O)[C@@H](O)C(=O)N1CCOCC1`: the growth was 107% with HCT-15 colon; 104% in the assay with HT29 colon; 121% with SNB-75 CNS; 102% with SNB-19 CNS; 96.1% in the assay on U251 CNS; 94% in the assay with PC-3 prostate. The growth is 99.3% in the assay on SK-MEL-5 melanoma; 108% with UACC-62 melanoma; 104% in the assay on LOX IMVI melanoma; 114% with SK-MEL-28 melanoma; 109% in the assay with EKVX NSCLC; 97.3% in the assay with SN12C renal. Moreover, the growth with UO-31 renal is 104%; in the assay on TK-10 renal, 96.2%; in the assay on ACHN renal, 112%; in the assay on CAKI-1 renal, 105%; in the assay on A498 renal it was 108%; in the assay with CCRF-CEM leukemia it was 98.6%. Also, in the assay on MOLT-4 leukemia, the growth was 105%.
In the case of `COc1ccc(-c2cc(-c3cc(OC)ccc3OC)[nH]c(=O)c2C#N)cc1`, the growth in the assay on HCT-15 colon was 62.8%; in the assay with HT29 colon it was 38.1%; in the assay with SNB-75 CNS it was 56.4%; in the assay on SNB-19 CNS it was 68.1%; with U251 CNS, 39.5%; in the assay with PC-3 prostate it was 72.6%. For the same molecule, the growth in the assay with SK-MEL-5 melanoma was 40.1%; in the assay with UACC-62 melanoma it was 47.7%; with LOX IMVI melanoma it was 44.6%; with SK-MEL-28 melanoma it was 74.8%; in the assay with EKVX NSCLC, 96.5%; in the assay with SN12C renal, 72%. Further, the growth with UO-31 renal was 64.4%; with TK-10 renal it was 84.9%; with ACHN renal, 85.3%; in the assay with CAKI-1 renal it was 63%; in the assay on A498 renal it was -1.35% (active); with MOLT-4 leukemia, 44.3%.
As for `Cc1cnc(Nc2ccc(N3CCN(C)CC3)cc2)nc1Nc1ccc(Cl)c(NS(=O)(=O)C(C)(C)C)c1`, the growth in the assay with HCT-15 colon was 4.29% (active); with HT29 colon, -31.1% (active); with SNB-75 CNS, -36.8% (active); in the assay with SNB-19 CNS, 53.1%; in the assay on U251 CNS, 24.2%; in the assay on PC-3 prostate, 39.4%. In addition, the growth was -8.43% (active) in the assay on SK-MEL-5 melanoma; 16.1% with UACC-62 melanoma; -84.4% (active) in the assay on LOX IMVI melanoma; 35.2% in the assay on SK-MEL-28 melanoma; 32.5% with EKVX NSCLC; 34% in the assay on SN12C renal. In addition, the growth was -20.7% (active) in the assay with UO-31 renal; 0.435% (active) in the assay with TK-10 renal; -4.72% (active) in the assay with ACHN renal; 25% in the assay on CAKI-1 renal; -85.4% (active) with A498 renal; 34.2% in the assay on CCRF-CEM leukemia. For the same molecule, the growth in the assay on MOLT-4 leukemia was 10% (active).
`CCNCCNc1cc(-c2ccc(C(=O)OC)cc2)c(C#N)c2nc3ccccc3n12`: the growth with HCT-15 colon is 45.8%; in the assay on HT29 colon, 4.67% (active); in the assay on SNB-75 CNS, -38.2% (active); in the assay with SNB-19 CNS, 41.8%; in the assay on U251 CNS, -29% (active); with PC-3 prostate it was 54.1%. Besides, the growth in the assay with SK-MEL-5 melanoma was 71.6%; with UACC-62 melanoma it was -17.7% (active); with LOX IMVI melanoma, -53.4% (active); in the assay on SK-MEL-28 melanoma it was 17%; in the assay on EKVX NSCLC, 84.8%; in the assay with SN12C renal, 67.4%. Moreover, the growth was -11.3% (active) with UO-31 renal; 87.3% in the assay with TK-10 renal; 36.4% in the assay on ACHN renal; 58.2% with CAKI-1 renal; 81.9% with A498 renal; -3.88% (active) with CCRF-CEM leukemia. In the assay on MOLT-4 leukemia, the growth was 28.3%.
Consider `CC(=O)Nc1nccs1`, for which the growth in the assay with HCT-15 colon was 98%; with HT29 colon, 101%; with SNB-75 CNS it was 106%; in the assay with SNB-19 CNS it was 96.3%; in the assay with U251 CNS it was 98.9%; in the assay on PC-3 prostate, 96.1%. Also, the growth in the assay on SK-MEL-5 melanoma was 101%; in the assay with UACC-62 melanoma it was 92.7%; in the assay with LOX IMVI melanoma, 94.8%; in the assay with SK-MEL-28 melanoma it was 98.6%; in the assay with EKVX NSCLC it was 92.2%; in the assay with SN12C renal, 97.2%. Moreover, the growth was 84.7% with UO-31 renal; 99.9% in the assay on TK-10 renal; 98.1% in the assay on ACHN renal; 101% in the assay with CAKI-1 renal; 73.6% in the assay on A498 renal; 96.4% in the assay on CCRF-CEM leukemia. Besides, the growth in the assay with MOLT-4 leukemia was 103%.
Turning to `COC(=O)CNC(=O)C(=O)c1c(O)c(O)c(C(C)C)c2cc(C)c(-c3c(C)cc4c(C(C)C)c(O)c(O)c(C(=O)C(=O)NCC(=O)OC)c4c3O)c(O)c12`, the growth with HCT-15 colon is 18.3%; in the assay with HT29 colon, 6.08% (active); in the assay on SNB-75 CNS it was 57.5%; in the assay with SNB-19 CNS, 18.5%; with U251 CNS it was 4.8% (active); in the assay on PC-3 prostate, 18.7%. The growth with SK-MEL-5 melanoma was 50.1%; in the assay on UACC-62 melanoma, 48.5%; in the assay with LOX IMVI melanoma, 21.2%; in the assay on SK-MEL-28 melanoma, 44.7%; with EKVX NSCLC, 5.91% (active); in the assay on SN12C renal, 32.9%. The growth in the assay with UO-31 renal is 1.7% (active); in the assay on TK-10 renal, 22.6%; with ACHN renal, 3.33% (active); in the assay on CAKI-1 renal it was 51.4%; in the assay with A498 renal it was 27.6%; with CCRF-CEM leukemia, 24.4%. Moreover, in the assay with MOLT-4 leukemia, the growth was 15.7%.
As to `CN(C)c1ccc(/C=C/c2c(F)cccc2F)cc1`, the growth with HCT-15 colon is 98.6%; in the assay on HT29 colon it was 92.3%; in the assay with SNB-75 CNS, 88.4%; in the assay on SNB-19 CNS, 105%; with U251 CNS it was 89.9%; with PC-3 prostate, 81.7%. In addition, the growth was 94.9% with SK-MEL-5 melanoma; 97.9% in the assay on UACC-62 melanoma; 88.1% in the assay on LOX IMVI melanoma; 109% with SK-MEL-28 melanoma; 76.2% in the assay on EKVX NSCLC; 98.2% in the assay with SN12C renal. Moreover, the growth is 55.6% in the assay with UO-31 renal; 109% in the assay with TK-10 renal; 92.7% in the assay with ACHN renal; 94.6% in the assay on CAKI-1 renal; 77.2% in the assay on A498 renal; 101% in the assay with CCRF-CEM leukemia. Also, in the assay on MOLT-4 leukemia, the growth was 97.4%.
